# Experimental data as given in PubChem BioAssay AID1159580 (chemical genetic matrix, 2015).
# The campaign covered roughly 5,500 compounds. About 2,000 (36%) were called active. Roughly 18% stayed inconclusive and do not appear here. The list shows a part of the results. Unmarked numbers belong to inactive results. No stated cut-off is given here; in the data, active means normalized growth mostly below about 0.91 (no sharp cut-off); inconclusive means no clear call, values can overlap the other calls; inactive means mostly above about 0.92.
# Test: chemical genetic growth profiling, strain panel (AID 1159580);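 further: tested at 20 µM; growth read once vehicle control cultures reached saturation at 30 °C; 1 = growth at the plate median or of vehicle wells; lower values mean less growth of the strain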
# Conditions: S. cerevisiae deletion strains, growth OD
# [1] = locus YGR078C, strain PAC10, active compounds read low
# [2] = locus YJR075W, strain HOC1, active compounds read low
# [3] = locus YNL153C, strain GIM3, active compounds read low
# [4] = locus YNL322C, strain KRE1, active compounds read low
# [5] = locus YDL101C, strain DUN1, active compounds read low
# [6] = locus YHR030C, strain SLT2, active compounds read low
# [7] = locus YAL013W, strain DEP1, active compounds read low
# [8] = locus YBR229C, strain ROT2, active compounds read low
# [9] = locus YDR150W, strain NUM1, active compounds read low
# [10] = locus YEL061C, strain CIN8, active compounds read low
# [11] = locus YHR087W, strain rtc3, active compounds read low
# [12] = locus YJL187C, strain SWE1, active compounds read low
# [13] = locus YJR043C, strain POL32, active compounds read low
# [14] = locus YLR039C, strain RIC1, active compounds read low
# [15] = locus YLR058C, strain SHM2 (second series), active compounds read low
# [16] = locus YLR085C, strain ARP6, active compounds read low
# [17] = locus YLR262C, strain YPT6, active compounds read low
# [18] = locus YML094W, strain GIM5, active compounds read low
# [19] = locus YMR219W, strain ESC1, active compounds read low
# [20] = locus YMR263W, strain SAP30, active compounds read low
# [21] = locus YNL128W, strain TEP1, active compounds read low
# [22] = locus YNL298W, strain CLA4 (second series), active compounds read low
# [23] = locus YNR030W, strain Alg12, active compounds read low
# [24] = locus YPL055C, strain LGE1, active compounds read low
# [25] = locus YPL241C, strain CIN2, active compounds read low
# [26] = locus YPR135W, strain CTF4, active compounds read low
smiles,measurement,setting,value
Brc1ccc([C@H]2CN3CCSC3=N2)cc1,normalized growth,"locus YAL040C, strain CLN3, active compounds read low",1.01
same,normalized growth,"locus YER002W, strain NOP16, active compounds read low",1.03
same,normalized growth,[1],1.02
same,normalized growth,[2],0.983
same,normalized growth,[3],0.997
same,normalized growth,"locus YNL175C, strain NOP13, active compounds read low",1.01
same,normalized growth,"locus YNL197C, strain WHI3, active compounds read low",1.01
same,normalized growth,"locus YNL224C, strain SQS1, active compounds read low",1.01
same,normalized growth,[4],0.997
same,normalized growth,"locus YOR083W, strain WHI5 (second series), active compounds read low",1.02
Clc1cc(Cl)cc(C=NCc2ccccc2)c1,normalized growth,"locus YAR019C, strain CDC15, active compounds read low",0.958
same,normalized growth,"locus YBL105C, strain PKC1, active compounds read low",0.946
same,normalized growth,"locus YBR135W, strain CKS1, active compounds read low",0.961
same,normalized growth,"locus YBR136W, strain MEC1, active compounds read low",0.957
same,normalized growth,"locus YBR160W, strain CDC28, active compounds read low",0.955
same,normalized growth,"locus YDL017W, strain CDC7, active compounds read low",0.951
same,normalized growth,"locus YDL028C, strain MPS1, active compounds read low",0.958
same,normalized growth,[5],0.964
same,normalized growth,"locus YDL108W, strain KIN28, active compounds read low",0.964
same,normalized growth,"locus YDL132W, strain cdc53, active compounds read low",0.959
same,normalized growth,"locus YDL214C, strain PRR2, active compounds read low",0.665 (active)
same,normalized growth,"locus YDR052C, strain DBF4, active compounds read low",0.957
same,normalized growth,"locus YDR054C, strain cdc34, active compounds read low",0.95
same,normalized growth,"locus YDR226W, strain ADK1, active compounds read low",0.957
same,normalized growth,"locus YDR477W, strain SNF1, active compounds read low",0.621 (active)
same,normalized growth,"locus YER123W, strain YCK3, active compounds read low",0.364 (active)
same,normalized growth,"locus YER133W, strain GLC7, active compounds read low",0.625 (active)
same,normalized growth,"locus YFL009W, strain cdc4, active compounds read low",0.961
same,normalized growth,"locus YFL029C, strain CAK1, active compounds read low",0.961
same,normalized growth,"locus YFR003C, strain YPI1, active compounds read low",0.95
same,normalized growth,"locus YFR019W, strain FAB1, active compounds read low",0.501 (active)
same,normalized growth,"locus YFR028C, strain CDC14, active compounds read low",0.967
same,normalized growth,"locus YGR040W, strain KSS1, active compounds read low",0.681 (active)
same,normalized growth,"locus YGR052W, strain FMP48, active compounds read low",0.627
same,normalized growth,"locus YGR092W, strain DBF2, active compounds read low",0.222 (active)
same,normalized growth,[6],0.322 (active)
same,normalized growth,"locus YHR079C, strain IRE1, active compounds read low",0.27 (active)
same,normalized growth,"locus YHR082C, strain KSP1, active compounds read low",0.616
same,normalized growth,"locus YHR205W, strain SCH9, active compounds read low",0.621
same,normalized growth,"locus YIL147C, strain SLN1, active compounds read low",0.947
same,normalized growth,"locus YJL095W, strain BCK1, active compounds read low",0.375 (active)
same,normalized growth,"locus YJL128C, strain PBS2, active compounds read low",0.93
same,normalized growth,"locus YJL157C, strain FAR1, active compounds read low",0.458 (active)
same,normalized growth,"locus YJR016C, strain ILV3, active compounds read low",0.961
same,normalized growth,"locus YJR066W, strain TOR1 (second series), active compounds read low",0.585 (active)
same,normalized growth,"locus YJR066W, strain TOR1, active compounds read low",0.433 (active)
same,normalized growth,"locus YKL048C, strain ELM1, active compounds read low",0.722 (active)
same,normalized growth,"locus YKL067W, strain YNK1, active compounds read low",0.58 (active)
same,normalized growth,"locus YKL101W, strain HSL1, active compounds read low",0.692 (active)
same,normalized growth,"locus YKL193C, strain SDS22, active compounds read low",0.956
same,normalized growth,"locus YKL203C, strain TOR2, active compounds read low",0.691 (active)
same,normalized growth,"locus YLR113W, strain HOG1, active compounds read low",0.375 (active)
same,normalized growth,"locus YLR133W, strain CKI1, active compounds read low",0.525 (active)
same,normalized growth,"locus YLR403W, strain SFP1, active compounds read low",0.479 (active)
same,normalized growth,"locus YML070W, strain DAK1, active compounds read low",0.428 (active)
same,normalized growth,"locus YMR001C, strain CDC5, active compounds read low",0.947
same,normalized growth,"locus YMR205C, strain PFK2 (second series), active compounds read low",0.652 (active)
same,normalized growth,"locus YMR277W, strain FCP1, active compounds read low",0.966
same,normalized growth,"locus YNL006W, strain LST8, active compounds read low",0.95
same,normalized growth,"locus YNL020C, strain ARK1, active compounds read low",0.452 (active)
same,normalized growth,"locus YNL161W, strain CBK1, active compounds read low",0.95
same,normalized growth,"locus YNL183C, strain NPR1, active compounds read low",0.549 (active)
same,normalized growth,"locus YNL207W, strain RIO2, active compounds read low",0.963
same,normalized growth,"locus YNL222W, strain SSU72, active compounds read low",0.963
same,normalized growth,"locus YNL307C, strain MCK1 (second series), active compounds read low",0.489 (active)
same,normalized growth,"locus YOL078W, strain AVO1, active compounds read low",0.965
same,normalized growth,"locus YOL136C, strain PFK27, active compounds read low",0.328 (active)
same,normalized growth,"locus YOR061W, strain CKA2, active compounds read low",0.441 (active)
same,normalized growth,"locus YOR119C, strain RIO1, active compounds read low",0.744
same,normalized growth,"locus YOR231W, strain MKK1, active compounds read low",0.364 (active)
same,normalized growth,"locus YOR329C, strain SCD5, active compounds read low",0.946
same,normalized growth,"locus YPL031C, strain PHO85, active compounds read low",0.589 (active)
same,normalized growth,"locus YPL153C, strain RAD53, active compounds read low",0.534 (active)
same,normalized growth,"locus YPL204W, strain HRR25, active compounds read low",0.489 (active)
same,normalized growth,"locus YPL209C, strain IPL1, active compounds read low",0.957
same,normalized growth,"locus YPL256C, strain CLN2, active compounds read low",0.303 (active)
same,normalized growth,"locus YPR025C, strain CCL1, active compounds read low",0.953
same,normalized growth,"locus YPR106W, strain ISR1, active compounds read low",0.959
same,normalized growth,"locus YPR111W, strain DBF20, active compounds read low",0.957
same,normalized growth,"strain NNK1, active compounds read low",0.959
same,normalized growth,"strain TSCII, active compounds read low",0.954
Brc1cccc(C=NCc2ccccc2)c1,normalized growth,[7],0.87 (active)
same,normalized growth,[8],0.843 (active)
same,normalized growth,[5],0.888 (active)
same,normalized growth,"locus YDL134C, strain PPH21, active compounds read low",0.765 (active)
same,normalized growth,[9],0.932
same,normalized growth,[10],0.621 (active)
same,normalized growth,[1],0.847 (active)
same,normalized growth,[6],0.198 (active)
same,normalized growth,[11],0.788 (active)
same,normalized growth,[12],0.848 (active)
same,normalized growth,[13],0.954
same,normalized growth,[2],0.719 (active)
same,normalized growth,[14],0.242 (active)
same,normalized growth,[15],0.961
same,normalized growth,[16],0.333 (active)
same,normalized growth,[17],0.23 (active)
same,normalized growth,[18],0.656 (active)
same,normalized growth,[19],0.92 (active)
same,normalized growth,[20],0.883 (active)
same,normalized growth,[21],0.829 (active)
same,normalized growth,[3],0.921 (active)
same,normalized growth,[22],0.664 (active)
same,normalized growth,[4],0.983
same,normalized growth,[23],0.761 (active)
same,normalized growth,[24],0.825
same,normalized growth,[25],0.663 (active)
same,normalized growth,[26],0.366 (active)
O=C1c2ccccc2C2(c3ccccc3)NCCN12 (stereo not given),normalized growth,[7],1
same,normalized growth,[8],1.01
same,normalized growth,"locus YCL061C, strain MRC1, active compounds read low",0.987
same,normalized growth,[5],0.982
same,normalized growth,[9],0.989
same,normalized growth,[10],1.02
same,normalized growth,[1],1.01
same,normalized growth,[6],0.972
same,normalized growth,[11],0.993
same,normalized growth,[12],0.997
same,normalized growth,[13],0.956
same,normalized growth,[2],1.01
same,normalized growth,[14],0.976
same,normalized growth,[15],0.997
same,normalized growth,[16],1.04
same,normalized growth,[17],0.968
same,normalized growth,[18],1.04
same,normalized growth,[19],1
same,normalized growth,[20],1.01
same,normalized growth,[21],0.983
same,normalized growth,[3],1.01
same,normalized growth,[22],0.995
same,normalized growth,[4],0.996
same,normalized growth,[23],0.982
same,normalized growth,[24],1.04
same,normalized growth,[25],1.02
same,normalized growth,[26],0.957
